Bioassay records deposited in PubChem by Broad Institute.
STK33 inh = inhibitors of human STK33 kinase. ADP-Glo luminescence, MBP substrate. inhibition, % at 12.5 µM. 27,000 compounds, 0.44% hits. AID 2322; in the data active = inhibition above about 20%
Target sequence (Q9BYT3 whole entry, looked up): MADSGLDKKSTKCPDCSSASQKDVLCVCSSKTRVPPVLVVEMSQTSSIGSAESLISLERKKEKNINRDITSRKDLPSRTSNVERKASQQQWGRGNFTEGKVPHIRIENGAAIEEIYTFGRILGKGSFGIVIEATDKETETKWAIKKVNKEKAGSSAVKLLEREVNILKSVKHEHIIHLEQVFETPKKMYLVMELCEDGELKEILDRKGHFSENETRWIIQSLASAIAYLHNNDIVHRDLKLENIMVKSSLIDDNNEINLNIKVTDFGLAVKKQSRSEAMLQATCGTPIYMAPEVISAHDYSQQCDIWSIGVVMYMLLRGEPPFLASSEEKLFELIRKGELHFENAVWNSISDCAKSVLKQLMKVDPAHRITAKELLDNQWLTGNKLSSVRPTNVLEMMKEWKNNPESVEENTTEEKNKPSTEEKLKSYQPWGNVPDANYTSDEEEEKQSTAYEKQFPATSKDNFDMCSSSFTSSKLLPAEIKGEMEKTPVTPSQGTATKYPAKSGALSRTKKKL
ID4 binder = binds human ID4 protein on microarray | 31,000 compounds, 1.2% hits | calls only | small molecule microarray, Flag-ID4 binding, fluorescence F/B | P47928; call rule not given here;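 also: a binder raises fluorescence above local background on the spot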
NOMO-1 viab = STK33 inhibitor candidate reducing NOMO-1 cell viability; NOMO-1 AML viability, CellTiter-Glo luminescence, 72 h; inhibition, % (test concentration not listed); 37,000 compounds, 7.5% hits; in the data active = inhibition above about 80%
p53 PUMA act = restores mutant p53 pathway signaling in SW480 cells. SW480 PUMA-promoter luciferase, p53 mutant reactivation. activation, % at 9.98 µM. 28,000 compounds, 1.5% hits. AID 624151; in the data active = activation above about 52%
* hit, by the source's call; i = inactive; ? = inconclusive; . = no result given; + = active, no number; ! = not active in a repeat. This is one part of a sample in which hits are shown more often than they occur.

SMILES	STK33 inh	ID4 binder	NOMO-1 viab	p53 PUMA act
COC(=O)c1ccccc1NC(=O)CN(c1ccc(C)c(Cl)c1)S(C)(=O)=O	-6	i	29	1
COC(=O)C1=C(C)NC(C)=C(C(=O)OC)C1C	-1	.	24	.
COc1ccc(NC(=O)c2ccccc2OCC(=O)Nc2cccc(C)c2C)c(C)c1	-2	i	22	9
C[C@H](CO)N1C[C@H](C)[C@@H](CN(C)Cc2ccc(Oc3ccccc3)cc2)Oc2c(NC(=O)Nc3ccc(F)cc3)cccc2C1=O	.	.	99*	.
Cc1noc(C)c1S(=O)(=O)N(C)C[C@@H]1Oc2c(NC(=O)c3ccc(-c4nccs4)cc3)cccc2C(=O)N([C@@H](C)CO)C[C@H]1C	.	i	3	-7
C[C@H]1CN([C@@H](C)CO)C(=O)c2cc(NS(=O)(=O)c3cccs3)ccc2O[C@H]1CN(C)Cc1ccccc1	.	.	30	3
O=[N+]([O-])c1cccc(NC(=S)NCc2cn(-c3ccccc3)nc2-c2ccccc2)c1	1	i	97*	-14
C[C@@H]1CN([C@H](C)CO)C(=O)CCCn2cc(nn2)CO[C@@H]1CN(C)S(=O)(=O)c1ccc(C#N)cc1	2	.	.	.
COc1cc2ncnc(Nc3cccc(Cl)c3)c2cc1OC	15	.	89*!	-32
C[C@@H]1CN([C@@H](C)CO)C(=O)c2cc(NS(=O)(=O)c3ccccc3)ccc2O[C@@H]1CN(C)Cc1ccc(C(F)(F)F)cc1	0	.	3	.
Cc1cccc(C)c1NC(=O)CN(c1ccc(Cl)c(C(F)(F)F)c1)S(C)(=O)=O	1	i	-7	7
C[C@@H]1CN([C@@H](C)CO)C(=O)c2cc(NC(=O)Nc3ccc(C(F)(F)F)cc3)ccc2O[C@H]1CN(C)S(=O)(=O)c1ccccc1	.	.	75	-33
CCc1ccccc1NC(=O)CSc1nc2ccc(C(=O)c3ccccc3)cc2[nH]1	2	i	12	3
COC(=O)c1c(NC(=S)NCc2ccccn2)sc2c1CCC2	4	i	.	68*
Cc1cc(C)nc(SCC(=O)N2c3ccccc3Sc3ccccc32)n1	1	i	-1	-6
C[C@H](NC(=O)C[C@H]1CC[C@H](NC(=O)C2CCC2)[C@H](CO)O1)c1ccccc1	.	i	.	.
Cc1nnsc1C(=O)NC(=O)Nc1cc(Cl)cc(Cl)c1	.	.	-16	.
C[C@H]1CN([C@@H](C)CO)C(=O)c2cccc(NS(=O)(=O)c3ccc(F)cc3)c2O[C@H]1CN(C)Cc1ccc(C(=O)Nc2ccccc2N)cc1	.	.	114*	.
C=C1CCC2C(C(=O)O)=COC(O[C@@H]3O[C@H](CO)[C@@H](O)[C@H](O)[C@H]3O)C12 (stereo partly specified)	1	i	3	-4
C[C@H](CO)N1C[C@H](C)[C@@H](CN(C)Cc2ccc(C(F)(F)F)cc2)Oc2c(NC(=O)Nc3ccc(C(F)(F)F)cc3)cccc2C1=O	.	.	105*	.
O=C1O[C@H](c2ccccc2)[C@H](c2ccccc2)N2[C@H]1[C@@H](C(=O)N1CCN(c3ncccn3)CC1)[C@]1(C(=O)Nc3ccc(C#CCCO)cc31)[C@H]2c1ccc(OCCO)cc1	17	.	.	.
CN(CC(=O)Nc1ccccc1[N+](=O)[O-])S(=O)(=O)c1ccc(Br)cc1	-2	i	-22	-24
O=C(CSc1nnc(-c2cccnc2)n1-c1ccc(Br)cc1)c1ccc(F)cc1	0	i	21	49
Cc1nn(CC(O)COc2ccc3c(c2)CCC3)c(C)c1Br (stereo unspecified)	1	i	96*	-9
O=C1C[C@@](C(=O)NCCN2CCOCC2)(c2ccc([N+](=O)[O-])cc2)[C@@H](c2ccc(CO)cc2)N1CC12CC3CC(CC(C3)C1)C2	-2	i	.	.
SMILES	STK33 inh	ID4 binder	NOMO-1 viab	p53 PUMA act
O=C(O)CC(C(=O)Nc1cc(C(F)(F)F)cc(C(F)(F)F)c1)C1=CCCCC1 (stereo unspecified)	.	.	16	.
Nc1nc(SCC(=O)c2ccccc2)nc2sc3c(c12)CCC3	5	i	7	113*
C[C@H](CO)N1C[C@H](C)[C@H](CN(C)C(=O)Nc2ccccc2)Oc2c(NC(=O)Nc3cccc4ccccc34)cccc2C1=O	.	.	73	.
C[C@@H]1CN([C@@H](C)CO)C(=O)c2cccc(NC(=O)Nc3ccc(C(F)(F)F)cc3)c2O[C@H]1CN(C)Cc1ccc(C(=O)O)cc1	.	i	.	-1
COc1cc([C@@H]2c3cc4c(cc3C(OC3OC5COC(C)OC5C(O)C3O)C3OCC(=O)[C@@H]32)OCO4)cc(OC)c1O (stereo partly specified)	.	.	.	-81
C[C@@H]1CN([C@@H](C)CO)C(=O)c2cc(C#Cc3ccncc3)cnc2O[C@H]1CN(C)C(=O)CN(C)C	.	+	.	32
Cc1ccc2cccc(OCc3ccc(Br)cc3)c2n1	.	i	.	9
O=C(Nc1cc(S(=O)(=O)c2ccccc2)cs1)c1ccc(Cl)cc1	.	.	92*	.
COc1ccc(NC(=O)Nc2ccc3c(c2)CC(=O)N([C@@H](C)CO)C[C@H](C)[C@H](CN(C)Cc2ccc(C(=O)Nc4ccccc4N)cc2)O3)cc1	.	.	126*	.
C[C@H]1CN([C@@H](C)CO)C(=O)c2cccc(NC(=O)NC3CCCCC3)c2O[C@H]1CN(C)S(=O)(=O)c1ccc(Cl)cc1	.	i	98*	-19
COc1cccc(NC(=O)N(C)C[C@@H]2Oc3ncc(/C=C/c4ccccc4)cc3C(=O)N([C@H](C)CO)C[C@@H]2C)c1	.	+	.	5
C[C@@H]1CN([C@H](C)CO)C(=O)c2cccc(NC(=O)Nc3ccc(C(F)(F)F)cc3)c2O[C@@H]1CN(C)C(=O)Nc1ccc(C(F)(F)F)cc1	.	.	98*	.
CC1CC[C@@]2(OC1)O[C@H]1CC3C4CC=C5C[C@@H](O[C@@H]6O[C@H](CO)[C@@H](O)[C@H](O)[C@H]6O)CC[C@]5(C)C4CC[C@]3(C)[C@@]1(O)[C@@H]2C (stereo partly specified)	-12	i	.	12
C[C@@H]1CN([C@H](C)CO)C(=O)c2cccc(NC(=O)c3ccncc3)c2O[C@@H]1CN(C)Cc1ccc(C(=O)Nc2ccccc2N)cc1	.	.	128*	.
COc1ccc(NC(=O)Nc2ccc3c(c2)C(=O)N([C@@H](C)CO)C[C@@H](C)[C@@H](CN(C)Cc2ccc(C(F)(F)F)cc2)O3)cc1	0	.	?	.
O=C(OCc1cccc([N+](=O)[O-])c1)c1ccc(NC(=O)c2ccco2)cc1	-5	i	2	70*
CCCCOC(=O)c1cc2c(cn1)[nH]c1ccccc12	-4	i	44	71*
C[C@@H](NC(=O)C[C@@H]1CC[C@@H](NC(=O)c2cccnc2)[C@@H](CO)O1)c1ccccc1	.	i	.	.
CCOC(=O)c1cnc(SCC(=O)Nc2ccc(Cl)cc2Cl)nc1N	-4	i	71	-14
COC(=O)c1c(NC(=S)NCc2cc(C)n(C)n2)sc2c1CCCCCC2	0	i	5	9
CCc1ccc(OCCSc2nc(C)cc(=O)[nH]2)cc1	1	i	0	59*
C[C@H]1CN([C@@H](C)CO)C(=O)c2cc(-c3cccnc3)cnc2O[C@@H]1CN(C)C	.	+	.	.
COc1cc(O)c2c(=O)cc(-c3ccc(OC)c(-c4c(O)cc(O)c5c(=O)cc(-c6ccc(O)cc6)oc45)c3)oc2c1	1	.	108*	.
C[C@@H]1CN([C@@H](C)CO)C(=O)c2cc(NS(=O)(=O)c3ccc(Cl)cc3)ccc2O[C@H]1CN(C)Cc1ccc(C(F)(F)F)cc1	6	.	107*	.
Cc1ccc(S(=O)(=O)c2nc(-c3ccccc3)oc2NCCN2CCOCC2)cc1	0	i	-4	20
Cc1ccc(S(=O)(=O)Nc2ccc3c(c2)CC(=O)N([C@@H](C)CO)C[C@@H](C)[C@@H](CN(C)Cc2ccc(C(F)(F)F)cc2)O3)cc1	7	.	84*	.
COc1ccc(S(=O)(=O)N(C)C[C@H]2Oc3ccc(NC(=O)CCCN(C)C)cc3CC(=O)N([C@H](C)CO)C[C@@H]2C)cc1	.	i	.	0
CS(=O)(=O)c1sc(NC(=O)Nc2ccc(Cl)cc2)c2c1C=CCC2	.	.	122*	.
